G9a block = blocks human histone lysine methyltransferase G9a | Q96KQ7 | G9a H3K9 monomethylation, AlphaScreen, 2 h | Potency, µM (top dose mostly 102 µM), inactives show top-dose activity, negative = inhibition, hits mostly inhibitors | hit rate 8.8% among 350,000; also: % is scaled to controls: 0 for no effect and ±100 for the full control effect; nearly all actives have a fitted effect of over 75% in size
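Methyltransferase reactions run at room temperature for 2 h (20 nM enzyme, 500 nM biotin-H3K9 peptide, 20 uM SAM) after a 15 min compound preincubation; product detected by AlphaScreen beads and anti-H3K9me1 antibody.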
L3MBTL1 block = blocks human L3MBTL1 | Q9Y468 | AlphaScreen L3MBTL1–H3K9me1 peptide binding | Potency, µM (top dose mostly 57.1 µM), without a hit: at the highest dose activity, negative = inhibition, usual class: inhibitors | hit rate 0.66% among 230,000 | AID 485360; also: % is scaled to controls: 0 for no effect and ±100 for the full control effect; nearly all actives have a fitted effect of over 60% in size
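Displacement of a biotinylated histone H3(1-15) peptide monomethylated at Lys9 (75 nM) from L3MBTL1 (50 nM) was measured by AlphaScreen after a 30 min room-temperature compound incubation; cefsulodin titration served as intraplate control.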
HP1b chromo inh = inhibitors of HP1-beta chromodomain binding to methylated histone tails | Potency, µM (titrated, usually from 114 µM), for inactives: at the top dose activity change, negative = inhibition, usual class: inhibitors | AlphaScreen HP1-beta / biotin-H3K9me3 peptide binding | hit rate 0.56% among 390,000 | AID 540317; also: nearly all actives have a fitted effect of over 70% in size
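HP1-beta protein (50 nM final) preincubated 30 min at room temperature with biotinylated H3(1-18)K9me3 peptide (50 nM) in PBS pH 7.4, 0.01% Tween-20, then compound added for 30 min. AlphaScreen streptavidin donor/nickel chelate acceptor beads (10 ug/mL final), 30 min dark, luminescence read.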
BAZ2B block = blocks human BAZ2B. Q9UIF8. AlphaScreen BAZ2B-H3K14Ac peptide displacement. hit rate 4.4% among 360,000. Potency, µM (series often up to 114 µM), for inactives: at the highest dose activity change, negative = inhibition, hits mostly inhibitors; also: % is scaled to controls: 0 for no effect and ±100 for the full control effect; nearly all actives have a fitted effect of over 60% in size
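Protein-peptide AlphaScreen: BAZ2B 50 nM, b-H3K14Ac 50 nM, 1x PBS pH 7.4 + 0.01% Tween-20. Preincubation 30 min RT; cpd 30 min RT (top 110 uM); beads 20 min RT, light-protected.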
Sfp inh = inhibitors of Bacillus subtilis Sfp phosphopantetheinyl transferase; Q9F4F7; hit rate 3.5% among 310,000; Potency, µM, for inactives: largest response in the series, negative = inhibition, usual class: inhibitors; Biochemical Sfp PPTase activity, qHTS;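 also: the enzyme is Sfp with the accession as filed and its product quenches rhodamine fluorescence; 0% = enzyme reaction without inhibitor and -100% = no enzyme wells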
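With Hepes-Na pH 7.6 buffer containing 10 mM MgCl2, Sfp (15 nM) modified BHQ-2-YbbR (12.5 uM) using rhodamine-CoA (5 uM). Two reads 30 minutes apart at 525/598 nm yielded each well's rate.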
JMJD2A Tudor = inhibitors of human JMJD2A Tudor domain. Potency, µM (titrated, usually from 114 µM), for the others: at the top dose activity change, negative = inhibition, usual class: inhibitors. hit rate 4.4% among 390,000. AlphaScreen JMJD2A-Tudor / H3K4me3 peptide binding. O75164; also: % is scaled to controls: 0 for no effect and ±100 for the full control effect; nearly all actives have a fitted effect of over 50% in size
* marks the source's active call; other numbers are inactive results; ? = inconclusive; nt = not tested or not shown; [ ] = another dose, or the depositor's remark. Only some compounds are listed: those with a hit (about 12% of all), similar ones and a draw of the others. Calls follow the shape of the dose curve; as a rule, active = well fitted curve in the direction sought with a large enough effect; inconclusive = small, poorly fitted or top-dose-only effect, or another doubt; inactive = no such curve, though single readings can be large; an effect the other way counts as inactive or inconclusive. Potency is read from the fitted curve at half-maximal effect.

SMILES | G9a block | L3MBTL1 block | HP1b chromo inh | BAZ2B block | Sfp inh | JMJD2A Tudor
O=C(CSc1nnc(CNC(=O)c2cccs2)o1)c1ccc(Cl)cc1 | ? | nt | 32% | -2% | 3% | 0%
N#CC1(NC(=O)COC(=O)c2cc(O)c3ccccc3c2O)CCCCC1 | 4.5µM* | -24% | ? | 50µM* | nt | 25µM*
NC(=O)C(CC(=O)O)NC(=O)[C@@H]1CCCCNc2c(I)cc([N+](=O)[O-])cc2C(=O)N[C@@H](CO)C(=O)NCC(=O)N1 (some centres not stated) | 28µM* | ? | nt | ? | -6% | nt
Cc1ccc2c(c1)sc1nc(=O)n(-c3ccccc3)c(=O)n12 | 28% | -2% | 23% | 2% | -15% | -5%
O=c1[nH]n(-c2ccccc2)c(=O)c2ccccc12 | 3% | 12% | 4% | 12% | -3% | -19%
COCCn1c(-c2ccc(Br)cc2)csc1=Nc1cccnc1 | 40µM* | -6% | ? | 11µM* | -3% | 45µM*
CCc1ccc(-c2nn(CC(=O)Nc3ccccc3C)c3c2cnc2ccc(C)cc23)cc1 | 13%[59 µM] | nt | -9% | -11% | nt | -20%
Cc1ccc(CNS(=O)(=O)c2ccc(CN3C(=O)c4cccnc4C3=O)cc2)o1 | -6%[0.0925 µM] | nt | 22% | 79µM* | -15% | -11%
Oc1ccc(Br)cc1/C=N/n1c(-c2ccccc2)n[nH]c1=S | nt | nt | -14% | ? | 56µM* | ?
COc1ccc(S(=O)(=O)N2CCC(c3nnc(-c4ccccc4C)o3)CC2)c(OC)c1 | 8.9µM* | nt | 33% | -19% | nt | -13%
Cc1ccc(NC(=O)CCCc2nnc3n(C)c(=O)c4sccc4n23)cc1F | 3%[59 µM] | nt | 24% | -8% | nt | -1%
CC(=O)c1ccc(NC(=O)CSc2ccc(-c3ccco3)nn2)cc1 | ? | nt | 27% | -20% | 40µM* | -12%
Cc1cc(C)cc(N(C(=O)Cn2nnc3ccccc32)C(C(=O)NCc2ccco2)c2ccncc2)c1 (configuration not stated) | ? | nt | 24% | -3% | 45µM* | 14%
O=S(=O)(Nc1ccc2nc(C(F)(F)F)[nH]c2c1)c1ccccc1 | -1% | 2% | 37% | 2% | 10% | -13%
O=C1C=CC(=O)c2c(O)c(CO)c(CO)c(O)c21 | nt | nt | 3.2µM* | nt | nt | 2.2µM*
COc1ccc(CC(=O)Nc2c(C(=O)N3CCN(c4ncccn4)CC3)oc3ccccc23)cc1OC | 3%[59 µM] | nt | 37% | -12% | 14% | -25%
O=C1N(Cc2cccnc2)C[C@@H]2C[C@@H](c3cccc(OCc4ccccc4)c3)N3CCC[C@@]123 | nt | -3% | 13% | -14% | 5% | -34%
CC(=O)c1ccc(NC(=O)c2c3c(nc4ccccc24)C(=O)N(C2CCCCC2)C3)cc1 | 10%[59 µM] | nt | 1% | -5% | nt | -13%
CC1CCN(c2ccc(-c3nc(-c4ccccc4)no3)cc2[N+](=O)[O-])CC1 | -15%[59 µM] | nt | ? | ? | nt | ?
CN1CCN(S(=O)(=O)c2ccc(N(C)Cc3ccc(OC(F)F)cc3)c([N+](=O)[O-])c2)CC1 | 9%[0.501 µM] | -23% | ? | 50µM* | nt | ?
CCCCc1ncc(/C=C(\Cc2cccs2)C(=O)O)n1Cc1ccc(C(=O)O)cc1 | 13%[59 µM] | nt | nt | nt | 10% | nt
COc1ccc(C2CC(=O)Nc3cc(OC)c(OC)cc32)cc1Br (configuration not stated) | -25% | -13% | 1% | ? | -4% | -22%
COC(=O)CC1=NN(c2ccc(OC)cc2)C(=O)/C1=C\c1ccc(Cl)cc1 | 20µM* | -3% | ? | 50µM* | 6% | ?
O=C(NCc1ccccn1)Nc1ccc(Cl)cc1Cl | nt | nt | 47% | -1% | 5% | -19%
COC(=O)C1CCN(Cc2cc(=O)oc3cc(OC)ccc23)CC1 | 5%[12.7 µM] | nt | 18% | 10% | 13% | 0%
